From ChEMBL document CHEMBL3988442, “University of Dundee, Small-Polar-MMV Screening Library” (2021)
In all, about 69,000 compounds went through this assay and about 950 (1.4%) showed an effect of 50% or more. The full list was thinned out, with strong results kept by preference.

The compounds below were run on Mycobacterium tuberculosis (assay: Cornell M. t heat shock assay; further: in the data most compounds retested in dose-response had high values).
Format: functional, organism-based
Set-up: dose or concentration left out as unconfirmed

Compared with O=C(O)C(F)(F)F.O=C1COC2(CCN(C(=O)c3ccoc3)CC2)CN1Cc1ccccn1, CN1CCCN(C(=O)c2ccnn2-c2ccc3ccccn23)CC1.O=C(O)C(F)(F)F is lower in “Percent Effect” value: -25.96% for the first, -45.73% for the second.

First: CCc1ccc2c(C3CN(C(C)=O)C3)ncn2c1
Second: CCc1ccc2c(C3CN(S(C)(=O)=O)C3)ncn2c1
The “Percent Effect” value of the first is higher: -5.457% for the first, -5.732% for the second.

Going from CCc1ccc2c(C3CN(CC4CCC4)C3)ncn2c1.O=C(O)C(F)(F)F to CCc1ccc(CN2Cc3nccn3CC(Cn3cncn3)C2)o1.O=C(O)C(F)(F)F (stereo not given), the “Percent Effect” value falls from 59.23% to 0.4246%.

Going from Cc1ccoc1C(=O)N1C[C@H](OCc2cccnc2)[C@H]2OCCC[C@H]21.O=C(O)C(F)(F)F to O=C(CC1CC1)N1C[C@@H]2CCN(c3cccnc3)C[C@@H]2C1.O=C(O)C(F)(F)F, the “Percent Effect” value rises from -24.06% to -11.14%.

Compared with CCc1cc(NCCCNS(C)(=O)=O)nc(-c2ccccn2)n1, CCc1cc(NCCCNS(C)(=O)=O)nc(-c2ccncc2)n1 is lower in “Percent Effect” value: 56.84% for the first, -1.348% for the second.

First: CNc1cc(CCNS(=O)(=O)c2ccccc2)nc(-c2ccccn2)n1
Second: CCCC(=O)NCCc1cc(NC)nc(-c2ccccn2)n1
The “Percent Effect” value of the first is higher: 99.14% for the first, 12.39% for the second.

Compared with CNc1cc(CCNC(=O)CC(C)C)nc(-c2ccccn2)n1, CNc1cc(CCNC(=O)C2CCCC2)nc(-c2ccccn2)n1 is higher in “Percent Effect” value: 36.61% for the first, 89.44% for the second.

Going from CNC(=O)c1ccc(S(=O)(=O)NCCc2ccccn2)cc1 to NC(=O)c1ccc(S(=O)(=O)NCCc2ccccn2)cc1, the “Percent Effect” value rises from -8.04% to 2.755%.

Going from Cc1cc(NCCCNS(C)(=O)=O)nc2ccccc12 to Cc1ccsc1CN(c1nc(CCN)nc2ccccc12)C1CC1, the “Percent Effect” value rises from -11.41% to 91.12%.

First: CC1=C(C#N)C(=O)NC(=O)/C1=C\c1c(C)nn(-c2ccc(Cl)cc2)c1O
Second: CC1=C(C#N)C(=O)N(C)C(=O)/C1=C\C1=Cc2ccccc2OC1
The “Percent Effect” value of the first is higher: -14.1% for the first, -26.04% for the second.

Going from COc1ccc(CN2CC[C@H]3O[C@@H](C(=O)NCC4CC4)CC[C@H]32)cc1.O=C(O)C(F)(F)F to Cc1ccc(CN2C[C@@H]3CN(C(=O)c4cccn4C)C[C@@H]3C2)cc1.O=C(O)C(F)(F)F, the “Percent Effect” value rises from -25.68% to -6.874%.

Going from COc1cc(N2C[C@@H]3CC[C@H](C2)N(CC2CCC2)C3=O)ncn1 to COc1ccccc1C(=O)N1CC(=O)N(CC2CC2)CC(O)C1 (stereo not given), the “Percent Effect” value rises from -13.86% to 43.16%.

Going from Cc1nc(N)c2ccc(C3CCCN3)nc2n1.Cl (stereo not given) to NCCc1nc(N(Cc2nccs2)C2CC2)c2ccccc2n1, the “Percent Effect” value falls from -2.129% to -17.4%.

First: COCCN1C[C@H]2CC[C@@H]1CN(CC(=O)Nc1ccn(C)n1)C2
Second: COCCN1C[C@H]2CC[C@@H]1CN(Cc1nc3ccccc3n1C)C2
The “Percent Effect” value of the first is lower: -13.49% for the first, 78.75% for the second.

First: CC(C)=CCN1C[C@H]2CC[C@@H]1CN(Cc1cc(=O)[nH]c(=O)[nH]1)C2
Second: O=c1cc(CN2C[C@H]3CC[C@@H]2CN(Cc2ccccc2)C3)[nH]c(=O)[nH]1
The “Percent Effect” value of the first is higher: 13.63% for the first, -10.28% for the second.

Going from COCCN1C[C@H]2CC[C@@H]1CN(Cc1cc(=O)c3cc(C)ccc3[nH]1)C2 to COCCN1C[C@H]2CC[C@@H]1CN(Cc1ccc3ccccc3n1)C2, the “Percent Effect” value falls from 51.84% to 46.17%.

Going from CN(C)[C@@H]1CCN(C(=O)CC2CC2)[C@H]1Cc1cnn(C)c1.O=C(O)C(F)(F)F to O=C(O)C(F)(F)F.O=C1C[C@H]2[C@@H](CCN2C(=O)c2ccc[nH]2)N1CCN1CCCC1, the “Percent Effect” value falls from 1.412% to -37.83%.

Going from CC1CCN(c2ncc(-c3ccccc3F)c(-c3nccn3C)n2)CC1 to CC1CCCN(c2ncc(-c3ccccc3F)c(-c3nccn3C)n2)C1 (stereo not given), the “Percent Effect” value rises from 17.54% to 84.22%.

First: Cn1ccnc1-c1nc(N2CCCCC2)ncc1-c1ccccc1F
Second: O=C(c1nn(-c2ccccc2F)cc1O)N1CCCCC1
The “Percent Effect” value of the first is lower: -0.09407% for the first, 22.71% for the second.

First: O=C([C@H]1C[C@@H]2CN(c3ncc(F)cn3)C[C@H]1O2)N1CCOCC1
Second: O=C1c2cnc(N3CCC(O)CC3)nc2CN1Cc1cccc(F)c1
The “Percent Effect” value of the first is higher: 19.91% for the first, -32.08% for the second.

First: CCOC(=O)N1CC(=O)N(Cc2cccc(OC)c2OC)CC(O)C1 (stereo not given)
Second: COc1cccc(CN2CC(O)CN(C(=O)C(C)(C)C)CC2=O)c1OC (stereo not given)
The “Percent Effect” value of the first is lower: 45.58% for the first, 90.93% for the second.

First: Cc1ccc(C(=O)N2CC(=O)N(Cc3ccco3)CC(O)C2)cc1 (stereo not given)
Second: COc1ccccc1C(=O)N1CC(=O)N(Cc2ccco2)CC(O)C1 (stereo not given)
The “Percent Effect” value of the first is lower: 34.47% for the first, 54.55% for the second.

Compared with CC(C)(C)C(=O)N1CC(=O)N(Cc2ccco2)CC(O)C1 (stereo not given), CC(C)(C)OC(=O)N1CC(=O)N(Cc2ccco2)CC(O)C1 (stereo not given) is lower in “Percent Effect” value: 52.39% for the first, 11.64% for the second.

First: COc1cccc(CN2CC(O)CN(C(=O)C3CC3)CC2=O)c1OC (stereo not given)
Second: CC(C)CC(=O)N1CC(=O)N(Cc2ccco2)CC(O)C1 (stereo not given)
The “Percent Effect” value of the first is higher: 31.08% for the first, 14.12% for the second.

Compared with O=C(CCc1nnc(-c2ccccc2)o1)N1CCCC1c1ccc[nH]1 (stereo not given), CC1CN(CC(=O)NCCc2ccccc2)CCN1c1nccs1 (stereo not given) is lower in “Percent Effect” value: -1.66% for the first, -17% for the second.

First: Cc1cccnc1N1CC2(CCN(Cc3cccnc3)C2)C1.O=C(O)C(F)(F)F.O=C(O)C(F)(F)F.O=C(O)C(F)(F)F
Second: O=C(O)C(F)(F)F.O=C(O)C(F)(F)F.O=C(c1cscn1)N1CCC2(CN(Cc3ccncc3)C2)C1
The “Percent Effect” value of the first is higher: -27.63% for the first, -52.86% for the second.

First: CN(C)CCN1CCCC12CCN(C(=O)c1ccco1)CC2.O=C(O)C(F)(F)F.O=C(O)C(F)(F)F
Second: Cc1cccc(CN2Cc3nccn3CC(CN3CCOCC3)C2)c1.O=C(O)C(F)(F)F.O=C(O)C(F)(F)F (stereo not given)
The “Percent Effect” value of the first is higher: -2.887% for the first, -25.56% for the second.

First: CN(C)CCOCC1CN(Cc2ccncc2)Cc2nnn(C)c21.O=C(O)C(F)(F)F.O=C(O)C(F)(F)F.O=C(O)C(F)(F)F (stereo not given)
Second: COCC1c2c(cnn2C)CCN1Cc1cccc(C)c1.O=C(O)C(F)(F)F.O=C(O)C(F)(F)F (stereo not given)
The “Percent Effect” value of the first is higher: -16.03% for the first, -46.03% for the second.

Compared with O=C(c1nn(-c2ccccc2F)cc1O)N1CCCC1, CCc1ccccc1-n1cc(O)c(C(=O)N2CCCCC2)n1 is higher in “Percent Effect” value: 42.43% for the first, 56% for the second.

First: Fc1cccc(CN2C[C@@H]3CN(Cc4ccccn4)C[C@@H]3C2)c1.O=C(O)C(F)(F)F.O=C(O)C(F)(F)F
Second: CCOC1COC2(CCN(Cc3cccc(F)c3)CC2)C1.O=C(O)C(F)(F)F (stereo not given)
The “Percent Effect” value of the first is higher: 35.12% for the first, -9.066% for the second.

First: CCN1CC2(CC1=O)CN(Cc1ccsc1)CCN(C(=O)C(C)C)C2.O=C(O)C(F)(F)F (stereo not given)
Second: Cc1nc(CN2C(=O)COC3(CCN(Cc4ccsc4)CC3)C2C)cs1.O=C(O)C(F)(F)F (stereo not given)
The “Percent Effect” value of the first is higher: -8.211% for the first, -25.28% for the second.

First: Cc1nc(Nc2cnccn2)cc(C2CN(C(C)C)C2)n1.O=CO
Second: CC(C)N1CCCC(CN(C)c2ccc(Cn3ccnc3)cn2)C1 (stereo not given)
The “Percent Effect” value of the first is lower: -9.635% for the first, -4.084% for the second.

Going from COc1ccc2c(c1)CN(Cc1ccco1)C(=O)CCN2 to O=C1CCNc2ccc(F)cc2CN1Cc1ccco1, the “Percent Effect” value falls from 54.29% to 32.83%.

First: O=C1CCNc2ccccc2CN1Cc1ccco1
Second: COC[C@H]1CCCN1c1nccc(-c2cnn(-c3ccccc3C)c2)n1
The “Percent Effect” value of the first is lower: 41.47% for the first, 57.5% for the second.

First: CCCNC(c1cccnc1)c1ccc(F)c(C)c1.Cl.Cl (stereo not given)
Second: CC(C)(O)CCc1cccc(C(=O)NCc2cnn3cccnc23)c1
The “Percent Effect” value of the first is lower: -18.54% for the first, -5.166% for the second.

First: Cc1noc(C)c1CN1CC[C@H]2[C@@H]1CCC(=O)N2CC1CCOCC1.O=C(O)C(F)(F)F
Second: O=C(O)C(F)(F)F.O=C(c1ccc[nH]1)N1CCc2c(COCC3CC3)cncc2C1
The “Percent Effect” value of the first is higher: 19.97% for the first, -0.4009% for the second.

Compared with O=C(O)c1cc(/C=C/c2ccc3ccccc3c2)ncn1, O=C(O)c1cc(/C=C/c2cccc3ccccc23)ncn1 is lower in “Percent Effect” value: 55.05% for the first, -14.83% for the second.

Compared with O=C(O)c1cc(/C=C/c2ccccc2)ncn1, CN(CC1CCN(c2ccccc2)C1)c1ccc(Cn2ccnc2)cn1 (stereo not given) is higher in “Percent Effect” value: -25.85% for the first, 105.3% for the second.

First: O=C(C1CCCCC1)N1C[C@@H]2CCN(c3cnccn3)C[C@@H]2C1.O=C(O)C(F)(F)F
Second: O=C(N1CCCC1)N1Cc2nccn2CC(CN2CCCC2)C1.O=C(O)C(F)(F)F (stereo not given)
The “Percent Effect” value of the first is higher: 23.71% for the first, -12.61% for the second.

Going from Cc1ccccc1-n1cc(-c2ccnc(N3CCCC(CN)C3)n2)cn1 (stereo not given) to Cc1ccccc1-n1cc(-c2ccnc(N3CCCC(O)C3)n2)cn1 (stereo not given), the “Percent Effect” value falls from 6.089% to 0.7216%.

First: COCCNC(=O)C(C)N1CCN(C)CC1.O=C(O)C(=O)O (stereo not given)
Second: CC(=O)N1CC(=O)N(c2cnn(C)c2)CC12CCN(Cc1cccs1)C2.O=C(O)C(F)(F)F (stereo not given)
The “Percent Effect” value of the first is higher: 1.358% for the first, -1.108% for the second.

Compared with OC1CCN(C2CCN(c3ccc(Cn4ccnc4)cn3)CC2)CC1, O=C(NCc1cnn2cccnc12)c1cccc(CC2CCNCC2)c1 is higher in “Percent Effect” value: 13.23% for the first, 70.42% for the second.

First: CCc1cc2cc(OC)c(OC)cc2nc1SCCN1CCCCC1.Cl
Second: Cc1cc(N2CCOCC2)ccc1NC(C)c1nc(C(C)C)no1 (stereo not given)
The “Percent Effect” value of the first is lower: -12.6% for the first, 45.07% for the second.

Going from CC(C)Cn1cncc1CNC(=O)c1cccc(CC2CCNCC2)c1 to NCCc1nc(N(Cc2cncs2)C2CC2)c2ccccc2n1, the “Percent Effect” value falls from -17.32% to -30.71%.

Compared with Cc1noc(C(C)Nc2ccc(N3CCOCC3)cc2C)n1 (stereo not given), Cc1cc(N2CCOCC2)ccc1NC(C)c1nc(C(C)(C)C)no1 (stereo not given) is higher in “Percent Effect” value: 41.84% for the first, 72.1% for the second.
